Screening results (PubChem)
ST2 inh: IL1RL1 inhibition; Q01638; AlphaLISA ST2-Fc/biotin-IL-33 interaction, 1 h; inhibition, % for hits at 17 µM; 78,000 tested, 2.3% active; in the data active = inhibition above about 30%
Target sequence (Q01638 whole entry, looked up): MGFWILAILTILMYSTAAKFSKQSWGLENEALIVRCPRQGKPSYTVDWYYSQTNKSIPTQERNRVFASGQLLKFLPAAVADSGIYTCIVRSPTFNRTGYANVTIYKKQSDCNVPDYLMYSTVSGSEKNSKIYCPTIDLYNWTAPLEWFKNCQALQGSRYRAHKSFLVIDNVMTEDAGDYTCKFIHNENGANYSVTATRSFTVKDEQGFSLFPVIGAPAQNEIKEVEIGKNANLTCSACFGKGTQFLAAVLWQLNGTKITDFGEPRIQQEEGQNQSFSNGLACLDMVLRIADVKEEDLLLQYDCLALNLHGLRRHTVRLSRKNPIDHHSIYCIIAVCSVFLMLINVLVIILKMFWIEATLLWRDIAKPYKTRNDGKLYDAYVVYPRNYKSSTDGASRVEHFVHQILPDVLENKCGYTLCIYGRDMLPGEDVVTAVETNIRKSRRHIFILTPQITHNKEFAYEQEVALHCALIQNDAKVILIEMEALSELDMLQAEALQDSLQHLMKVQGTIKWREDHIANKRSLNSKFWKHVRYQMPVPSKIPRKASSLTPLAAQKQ
The depositor's hits bear a star; i = inactive. This excerpt belongs to a sample that is enriched for hits.

SMILES	ST2 inh
Cc1cc(NC2CCCCC2)nc(-c2ccccc2O)n1	i
CC(=O)Nc1ccc(N=Cc2cc(Br)cc(Cl)c2O)cc1	i
O=C(Nc1ccc(-c2nc3ncccc3o2)cc1)c1cccnc1	i
Cc1cc(C)n(CNc2nonc2/C(N)=N\OCc2c(F)cccc2Cl)n1	i
N#C/C(=C\c1cc2c(cc1Br)OCO2)c1nc2ccccc2[nH]1	i
COc1ccc(Oc2c(C(F)(F)F)oc3cc(OC)ccc3c2=O)cc1	i
COCCN1C(=O)N(C(C)C)C(=O)C12CCN(Cc1c(F)cccc1Cl)CC2	i
Cc1ccc(CN2C(=O)C(C(C)C(=O)O)Sc3ccccc32)cc1 (configuration not stated)	i
c1ccc(-c2nc(N3CCCC3)c3ccccc3n2)cc1	i
COc1cccc(C2C(C#N)=C(N)Oc3n[nH]c(-c4ccc(C)cc4)c32)c1 (configuration not stated)	i
Cc1cccc(NC(=O)CCC2CCN(C(=O)c3ccc(-c4ccco4)cc3)CC2)c1	i
Cc1cc(NC(=O)c2noc3c2CC(C)CC3)no1 (configuration not stated)	i
O=C(COc1ccccc1)N1CCN(c2ccc([N+](=O)[O-])cc2Cl)CC1	i
CC1(C)[C@H]2CC=C(CN3CCN(c4ccc([N+](=O)[O-])cc4)CC3)[C@@H]1C2	42%*
CCC(Oc1ccccc1)C(=O)Nc1c(F)c(F)c(F)c(F)c1F (configuration not stated)	i
O=C1OC(Nc2ccc(OC(F)(F)F)cc2)c2ccccc21 (configuration not stated)	i
CC(=O)Nc1ccccc1NC(=O)COc1cc(C)c(Cl)c(C)c1	i
COc1cccc(NC(=O)c2cnc3n(c2=O)CCS3)c1	i
Cc1ccc(NC2SC(=O)N(c3ccccc3)C2=O)cc1 (configuration not stated)	i
Cc1ccccc1OCc1nc(C#N)c(N2CCCCC2)o1	68%*
CCOC=NC1=C(C#N)C(c2ccccc2)C2=C(CC(C)(C)CC2=O)O1 (configuration not stated)	59%*
CCCCOc1ccc(OC(=O)c2ccc(Br)o2)cc1	i
CC1CCCCC1NC(=O)c1cc(=O)[nH]c2ccc(S(=O)(=O)N3CCCCCC3)cc12 (configuration not stated)	i
CC12CN(C(=O)c3ccccc3Cl)CC(C)(CN(C(=O)c3ccccc3Cl)C1)C2=O	i
CC1=CCC2CC1C(c1ccc(N(C)C)cc1)OC2(C)C (configuration not stated)	60%*
SMILES	ST2 inh
N#Cc1ccc(C(=O)Nc2ccc(-c3nc4ccccc4s3)cc2)cc1	32%*
Cc1ccc(C2CC(C(F)(F)F)n3nc(C(=O)NCc4cccs4)cc3N2)cc1 (configuration not stated)	i
Cc1ccc(CNC(=O)CCCn2c(=O)c3sccc3n(Cc3cccnc3)c2=O)cc1	i
O=C(C[C@@H]1CCNC[C@@H]1Cc1cc(COc2ccccc2)on1)N1CCOCC1	i
CC(=O)N(CN1C(=O)c2ccc(Br)cc2C1=O)c1cccc(C(=O)O)c1	45%*
COc1ccc(N=Cc2c(O)n(-c3ccccc3C)c(=O)c3ccccc23)cc1OC	48%*
O=[N+]([O-])c1cccc2c1NC(c1cccc(Cl)c1Cl)C1CC=CC21 (configuration not stated)	39%*
O=C(Nc1ccc2nsnc2c1)N1CCCCCC1	i
Cc1cc(Sc2nnnn2-c2ccccc2)nc2ccccc12	i
CCC(CC)C(=O)Nc1ccc(Nc2nc(C)cc(Nc3ccc(OC)cc3)n2)cc1	39%*
CCn1c(C(=O)O)c(CC(=O)NCCN(C)C)c2ccccc21	i
Cc1cc(N)cc(C)c1OCC(=O)N1CCOCC1	i
CC(C)(CO)CNC(=O)C1CC(=O)N(C2CC2)C1 (configuration not stated)	i
C=CC[C@@H]1CC=C[C@@H](C)N1C(=O)c1cnc2sc(C)c(C)n2c1=O	i
Cc1cccc(Nc2nc(C)[nH]c2[N+](=O)[O-])c1	i
O=C(Nc1c(C(=O)Nc2cccc(F)c2)oc2ccccc12)c1ccc(F)cc1	i
O=C(Nc1ccc2c(c1)OCO2)c1ccc(=O)n(Cc2ccc(Cl)cc2)c1	i
CN(Cc1cn[nH]c1-c1ccc(F)cc1)C(=O)c1ccc2cc[nH]c2c1	i
O=S(=O)(Nc1ccc(O)c(Br)c1)c1ccc(Cl)cc1	i
COc1ccc(CNC(=O)C2(O)c3ccccc3NC(=O)N2c2cccc(OC)c2)cc1 (configuration not stated)	i
CCOC(=O)C1C(=O)C=C(c2ccco2)CC1c1c(F)cccc1Cl (configuration not stated)	i
NC(=O)c1nn(-c2ccccc2)nc1NC(=O)CSc1nnnn1-c1cccc(Cl)c1	i
COC(=O)C1=C(NC(=O)c2ccccc2Br)CCS1	31%*
CCOC(=O)Oc1ccc2c(c1)oc(=O)c1ccccc12	i
Cn1ccnc1CN1C(=O)CO[C@H]2CN(Cc3ccccc3)C[C@H]21	i
SMILES	ST2 inh
O=C1Nc2ccccc2N(O)N1c1ccc([N+](=O)[O-])cc1	i
COc1cc(OC)c(OC)cc1C=NCC1OCCc2ccccc21 (configuration not stated)	i
CCCCc1ncc(CN2CCN(Cc3ccc(OCC)cc3)C(CCO)C2)[nH]1 (configuration not stated)	i
N#Cc1nc(COc2ccc(Br)cc2)oc1NCCN1CCOCC1	i
CC1CCN(C(=O)CSc2ncnc3sc4c(c23)CCCC4)CC1	i
O=C(c1ccc(F)cc1)N(Cc1ccccc1)Cc1ccccc1	i
Cc1ccc(Nc2nc(-c3ccc([N+](=O)[O-])cc3)cs2)cc1C	33%*
COc1ccc(/C=c2\sc3n(c2=O)CN(c2ccc4c(c2)OCO4)CN=3)cc1	31%*
C=CCOc1ccccc1CN(CC)CCN(CC)CC	i
CCCN(CCC)S(=O)(=O)c1cccc2nonc12	i
O=[N+]([O-])c1cc(Cc2ccccc2)ccc1O	36%*
COc1ccc2cc3cc(C(=O)Nc4cccnc4)oc3nc2c1	i
COc1ccc2[nH]c3c(c2c1)CCNC3=O	i
CC(C)Cc1ncc2c(n1)CN(C(=O)Cn1c(=O)oc3ccccc31)C2	i
COc1ccc(OC)c(C2C3=C(CCCC3=O)Nc3nc(SC)[nH]c(=O)c32)c1 (configuration not stated)	i
O=C(NCC1(c2ccccc2)CCOCC1)c1cn(Cc2ccc(Cl)cc2)nn1	i
CN1CCCC(CCNC(=O)CCC(=O)N2CCCCCC2)C1 (configuration not stated)	i
CC(=O)N1CCC(C(=O)N[C@H]2CCN3C(=O)N(c4cccc(C(F)(F)F)c4)C(=O)[C@@H]3C2)CC1	i
CC(=C/c1ccccc1)/C=C1/SC(=O)N(c2ccc(O)cc2)C1=O	45%*
O=C(NCCCN1CCCC1=O)c1ccc2c(Cl)c3c(nc2c1)CCCC3	i
O=C1CC(Nc2ccc(N3CCOCC3)cc2)C(=O)N1c1cccc([N+](=O)[O-])c1 (configuration not stated)	47%*
c1cnc(Nc2nc(-c3ccncc3)cs2)nc1	i
COc1ccc(OC)c(S(=O)(=O)Nc2ccc(S(N)(=O)=O)cc2)c1	i
O=[N+]([O-])C([N+](=O)[O-])=S(c1ccccc1)c1ccccc1	i
Cc1c(Cl)cccc1N=Cc1nc(-c2ccccc2)oc1O	i
CCN(CC)C(=O)C12C[C@@H]3C[C@@H](CC(Cl)(C3)C1)C2	i
COc1cc(NC(=O)c2sc3nc(-c4ccc(F)cc4)ccc3c2N)cc(OC)c1OC	i
COc1ccc(NC(=O)Nc2c(C)nc3nc[nH]n3c2=O)c(OC)c1	i
C=CCOc1ccc(C=Nc2ccc(C)cc2C)c(O)c1	38%*
Nc1cccc(C(=O)Nc2ccccc2Cl)c1	i
